Measured values published in PubChem BioAssay (NCATS).
Records with an inconclusive call do not appear. Active and inactive are the calls of the source. Unless noted, the call rests on the fitted dose curve.

Assay: Confirmation and Secondary Assay for Modulators of Hemoglobin Beta Chain Splicing at IVS2 705 locus (AID 930; active means well fitted activation curve with a large enough effect;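 further: HeLa cells stably expressing the EGFP-705 splicing reporter; GFP fluorescence per well restored by corrected splicing of the IVS2-705 intron in EGFP; % of control where 0% means no effect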)
Conditions: HeLa EGFP-705 splicing reporter, GFP fluorescence, 48 h; series mostly up to 46.1 µM; activation: at the top concentration
Method in brief: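 HeLa cells stably carrying EGFP interrupted by mutant beta-globin intron 2 (IVS2-705) treated 2 days at 37C with compound; 500 nM antisense PNA as control. Correct splicing read as total peak GFP intensity per well by laser-scanning cytometry.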

activation, inactive:
COC(=O)CC1C(C)(C)C(OC(C)=O)[C@@]2(O)C=C3C4CC(=O)OC(c5ccoc5)[C@]4(C)CCC3[C@@]1(C)C2=O (stereo partly specified) -1.62%, CC(=O)OCC(=O)C1CCC2C3CCC4=CC(=O)CC[C@@]4(C)C3CC[C@]12C (stereo partly specified) 2.31%, CC(=O)OC1C[C@@]2(C)C(c3ccoc3)OC(=O)C3O[C@@]32[C@]2(C)C(OC(C)=O)CC3C(C)(C)C(OC(C)=O)CC(OC(C)=O)[C@@]3(C)C12 (stereo partly specified) 0.865%, COc1ccc2c(c1)OCC(Cc1ccc(OC)c(O)c1)C2=O (stereo unspecified) 3.61%, CC(=O)OC1C=C[C@]2(C)C(CC(OC(C)=O)[C@@]3(C)C4=CC(=O)OC(c5ccoc5)[C@]4(C)CCC23)C1(C)C (stereo partly specified) 1.64%, CC1(C)C(=O)CC[C@@]2(C)C1CC(O)[C@@]1(C)C3=CC(=O)OC(c4ccoc4)[C@]3(C)CCC21 (stereo partly specified) 0.683%, C/C=C(\C)C(=O)OC1[C@@H]2C=C3C4CC(=O)OC(c5ccoc5)[C@]4(C)CCC3[C@@](C)(C2=O)C(C(O)C(=O)OC)C1(C)C (stereo partly specified) -0.329%, CNc1ccccc1C(=O)N1CCc2c([nH]c3ccccc23)C1=O 0.201% [at 38.3 µM], CC(=O)OC1CC(OC(C)=O)[C@]2(C)C(CC(=O)[C@]3(C)C2CC[C@@]2(C)C(c4ccoc4)OC(=O)C4O[C@@]423)C1(C)C (stereo partly specified) -1.32%, Cc1ccc2c(c1)CC[C@H]1CC(=O)CC[C@@]21C -0.773%, CCN(CC)Cc1ccc(Nc2ccnc3cc(Cl)ccc23)cc1O 0.832%, COc1ccc2c(c1)[C@]1(C)CCC(=O)C[C@H]1CC2 1.31% [at 38.3 µM], CCCCCC(=O)Cc1cc(O)cc(O)c1C(=O)Oc1cc(CC(=O)CCCCC)c(C(=O)O)c(OC)c1 2.74% [at 38.3 µM], COc1c(OC)c2occc2c2oc(=O)ccc12 2.5%, Nc1nc2c(nc(Sc3ccc(Cl)cc3)n2C2OC(CO)C(O)C2O)c(=O)[nH]1 (stereo unspecified) -0.288% [at 38.3 µM], COc1ccc(C2CC(=O)c3c(O)cc(O)cc3O2)cc1O (stereo unspecified) 2.15% [at 38.3 µM], O=C1CC(c2ccc(O)c(O)c2)Oc2cc(O)cc(O)c21 (stereo unspecified) 1.06%, COc1ccc(/C=C/C(=O)c2ccc(O)cc2O)cc1OC -0.122%, COC(=O)CC1C(C)(C)C(=O)C2CC3=C4CC(=O)OC(c5ccoc5)[C@]4(C)CCC3[C@@]1(C)C2=O (stereo partly specified) -1.07%, CCOC(=O)CCC(=O)O[C@H]1C(O[C@@H]2C(C)[C@H](O[C@H]3C[C@@](C)(OC)C(O)C(C)O3)C(C)C(=O)OC(CC)[C@@](C)(O)C(O)[C@H](C)C(=O)C(C)C[C@]2(C)O)OC(C)CC1N(C)C (stereo partly specified) -0.518%, C=C[C@](C)(O)CCC1C(=C)CCC2[C@@](C)(CO)CCC[C@@]12C (stereo partly specified) -0.989% [at 38.3 µM], COC1(C)CCC2OC2(C)CCC2C1CC2(C)C (stereo unspecified) -0.435% [at 38.3 µM], CC1CC[C@@]23CCC4(C)[C@@]5(C)CCC6C(C)(C)C(O)CC[C@@]6(C)C5C=C[C@@]4(OC2=O)C3C1C (stereo partly specified) 0.226% [at 38.3 µM], CCCc1cc(OC)c2c(c1)OCO2 0.433%, C=C1C2CC[C@@]3(C)C(c4ccoc4)OC(=O)C[C@@]13OC1CC(=O)C(C)(C)C(C(O)C(=O)OC)[C@]12C (stereo partly specified) 2.03%, CC(=O)OC1CC2C(C)(C)C(O)CC(O)[C@@]2(C)C2CC[C@@]3(C)C(=CC(=O)OC3c3ccoc3)[C@]12C (stereo partly specified) 1.56%

Assay: qHTS Assay for Lipid Storage Modulators (AID 1519); further: on the % scale 0 is the no-effect control and ±100 the full control effect
Conditions: Drosophila S3 cells, BODIPY lipid droplet/cell ratio, laser cytometry; at 57.5 µM (top of the series); cells loaded with oleic acid
Method in brief: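 Cells seeded at 5,000 per well were treated with compounds over a concentration series and loaded with oleic acid (400 uM, as added). Lipid droplet fluorescence (488 nm excitation, 500-530 nm channel) was read by laser-scanning cytometry and normalized to 20 uM Triacsin C.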

Activity change, negative = inhibition, inactive:
COC(=O)CC1C(C)(C)C(OC(C)=O)[C@@]2(O)C=C3C4CC(=O)OC(c5ccoc5)[C@]4(C)CCC3[C@@]1(C)C2=O (stereo partly specified) 10.4%, CC(=O)OCC(=O)C1CCC2C3CCC4=CC(=O)CC[C@@]4(C)C3CC[C@]12C (stereo partly specified) 5.85%, CCCCCC1C(=O)CCC1CC(=O)O (stereo unspecified) 5.46%, CCC(/C=C/C(C)C1CCC2C3CCC4=CC(=O)CC[C@@]4(C)C3CC[C@@]12C)C(C)C (stereo partly specified) 4.65%, CC(=O)OC1C[C@@]2(C)C(c3ccoc3)OC(=O)C3O[C@@]32[C@]2(C)C(OC(C)=O)CC3C(C)(C)C(OC(C)=O)CC(OC(C)=O)[C@@]3(C)C12 (stereo partly specified) -11.3%, Cc1cn(C2CCC(CO)O2)c(=O)[nH]c1=O (stereo unspecified) 4.05%, COc1c(O)cc2c(c1O)C1OC(CO)C(O)[C@H](O)[C@H]1OC2=O (stereo partly specified) 6.03%, COc1ccc2c(c1)OCC(Cc1ccc(OC)c(O)c1)C2=O (stereo unspecified) 6.62%, CC(=O)OC1C=C[C@]2(C)C(CC(OC(C)=O)[C@@]3(C)C4=CC(=O)OC(c5ccoc5)[C@]4(C)CCC23)C1(C)C (stereo partly specified) -0.882%, CC1(C)C(=O)CC[C@@]2(C)C1CC(O)[C@@]1(C)C3=CC(=O)OC(c4ccoc4)[C@]3(C)CCC21 (stereo partly specified) 11%, C/C=C(\C)C(=O)OC1[C@@H]2C=C3C4CC(=O)OC(c5ccoc5)[C@]4(C)CCC3[C@@](C)(C2=O)C(C(O)C(=O)OC)C1(C)C (stereo partly specified) -1.19%, COc1ccc(C2CC(=O)c3c(O)cc(O[C@H]4OC(COC5OC(C)C(O)C(O)[C@@H]5O)C(O)C(O)C4O)cc3O2)cc1O (stereo partly specified) -1.5%, CNc1ccccc1C(=O)N1CCc2c([nH]c3ccccc23)C1=O 8.02%, CON 4.31%, CC(=O)OC1CC(OC(C)=O)[C@]2(C)C(CC(=O)[C@]3(C)C2CC[C@@]2(C)C(c4ccoc4)OC(=O)C4O[C@@]423)C1(C)C (stereo partly specified) 4.36%, Cc1ccc2c(c1)CC[C@H]1CC(=O)CC[C@@]21C 2.54%, COc1ccc(-c2cc(=O)c3c(O)cc(O[C@@H]4OC(COC5OC(C)C(O)C(O)[C@@H]5O)C(O)C(O)C4O)cc3o2)cc1 (stereo partly specified) 5.1%, CCN(CC)Cc1ccc(Nc2ccnc3cc(Cl)ccc23)cc1O -0.352%, CCN1CCN(C(=O)NC(C(=O)NC2C(=O)N3C2SC(C)(C)C3C(=O)O)c2ccccc2)C(=O)C1=O (stereo unspecified) 7.43%, COc1ccc2c(c1)[C@]1(C)CCC(=O)C[C@H]1CC2 8.23%, CCCCCC(=O)Cc1cc(O)cc(O)c1C(=O)Oc1cc(CC(=O)CCCCC)c(C(=O)O)c(OC)c1 4.27%, COc1c(OC)c2occc2c2oc(=O)ccc12 12.4%, CCCCC(=O)Oc1ccccc1C(=O)O -0.236%, CC1(O)CC2C(CC1O)C2(C)C (stereo unspecified) 2.85%, Nc1nc2c(nc(Sc3ccc(Cl)cc3)n2C2OC(CO)C(O)C2O)c(=O)[nH]1 (stereo unspecified) 5.03%, COc1ccc(C2CC(=O)c3c(O)cc(O)cc3O2)cc1O (stereo unspecified) 3.83%, C=C(C)C1CC=C(CO)CC1 (stereo unspecified) 0.669%, O=C1CC(c2ccc(O)c(O)c2)Oc2cc(O)cc(O)c21 (stereo unspecified) 17.7%, COc1ccc(/C=C/C(=O)c2ccc(O)cc2O)cc1OC -12.3%, COC(=O)CC1C(C)(C)C(=O)C2CC3=C4CC(=O)OC(c5ccoc5)[C@]4(C)CCC3[C@@]1(C)C2=O (stereo partly specified) 1.08%, C/C=C1\C2C=C(C)C[C@@]1(N)c1ccc(=O)[nH]c1C2 13.7%, CCOC(=O)CCC(=O)O[C@H]1C(O[C@@H]2C(C)[C@H](O[C@H]3C[C@@](C)(OC)C(O)C(C)O3)C(C)C(=O)OC(CC)[C@@](C)(O)C(O)[C@H](C)C(=O)C(C)C[C@]2(C)O)OC(C)CC1N(C)C (stereo partly specified) -0.5%, C=C[C@](C)(O)CCC1C(=C)CCC2[C@@](C)(CO)CCC[C@@]12C (stereo partly specified) 2.53%, COC1(C)CCC2OC2(C)CCC2C1CC2(C)C (stereo unspecified) 4.15%, CC(=O)OCCC(C)CCC=C(C)C (stereo unspecified) 5.97%, CC(CCC(=O)O)C1CCC2C3CC[C@@H]4CCCC[C@@]4(C)C3CC[C@@]12C (stereo partly specified) 2.19%, CC1CC[C@@]23CCC4(C)[C@@]5(C)CCC6C(C)(C)C(O)CC[C@@]6(C)C5C=C[C@@]4(OC2=O)C3C1C (stereo partly specified) 1.82%, CCCc1cc(OC)c2c(c1)OCO2 11.5%, C=C1C2CC[C@@]3(C)C(c4ccoc4)OC(=O)C[C@@]13OC1CC(=O)C(C)(C)C(C(O)C(=O)OC)[C@]12C (stereo partly specified) -0.848%, CC(=O)OC1CC2C(C)(C)C(O)CC(O)[C@@]2(C)C2CC[C@@]3(C)C(=CC(=O)OC3c3ccoc3)[C@]12C (stereo partly specified) 0.404%
